From PubChem BioAssay (NCI) come the findings set out here.

Some test systems named below: T-47D breast; BT-549 breast; MDA-MB-435 melanoma; SW-620 colon; MCF7 breast; HCT-116 colon; HCC-2998 colon; KM12 colon.
Test in all cases: NCI-60 one-dose screen, 48 h (100 = growth as untreated, 0 = no growth, -100 = all killed)
Common to all, as to details: 10 µM

SMILES strings stand for the structures. Compounds without any hit were thinned out: in the full panel of roughly 83,000, 20% have a hit.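 How to read the values: 0–100, growth inhibition (40 = 60% inhibited); 0, no net growth; -100 to 0, cell death (-40 = 40% of starting cells died; -100 = all dead).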 Values without a mark were called inactive. Active and inactive are the calls of the source. The calls were made as follows: active = growth percent below 10; inactive = the rest.

For the compound `CC[C@H]1OC(=O)[C@H](C)[C@@H](O[C@H]2C[C@@](C)(OC)[C@@H](O)[C@H](C)O2)[C@H](C)[C@@H](O[C@@H]2O[C@H](C)C[C@H](N(C)C)[C@H]2O)[C@](C)(OC)C/C(C)=C2/O[C@@]1(C)C=C2C`, the growth in the assay with T-47D breast is 41.8%; with BT-549 breast it was 78.7%; in the assay on MDA-MB-435 melanoma, -83.4% (active); in the assay on SW-620 colon, -100% (active); in the assay on MCF7 breast it was -8.4% (active); with HCT-116 colon it was 4.59% (active). Moreover, the growth with HCC-2998 colon is -85.8% (active); in the assay on KM12 colon, 18.2%.
As for `COc1cc2ncnc(NC3CCC(O)CC3)c2cc1OC` (stereo not given), the growth is 80.3% with T-47D breast; 92.1% with BT-549 breast; 106% in the assay with MDA-MB-435 melanoma; 101% in the assay with SW-620 colon; 88.3% in the assay on MCF7 breast; 91.4% with HCT-116 colon. In addition, the growth was 106% in the assay with HCC-2998 colon and 95.3% in the assay with KM12 colon.
Regarding `N#Cc1c(-c2ccc(Cl)cc2)csc1NC(=O)Nc1ccc(Cl)c(C(F)(F)F)c1`, the growth in the assay on T-47D breast was -17.7% (active); in the assay with BT-549 breast, 6.57% (active); in the assay with MDA-MB-435 melanoma it was 26%; in the assay with SW-620 colon, 11.1%; in the assay with MCF7 breast it was 3.1% (active); in the assay with HCT-116 colon, -14.7% (active). Besides, the growth in the assay with HCC-2998 colon was 19.8%; with KM12 colon it was 10.4%.
On to `OCC1OC(n2ccc3c(NO)ncnc32)C(O)C1O` (stereo not given), for which the growth in the assay with T-47D breast is -18.9% (active); in the assay on BT-549 breast, -31.5% (active); in the assay with MDA-MB-435 melanoma, -54.5% (active); in the assay with SW-620 colon, -3.1% (active); with MCF7 breast it was -0.414% (active); with HCT-116 colon, -33.1% (active). The results for the growth with HCC-2998 colon and in the assay on KM12 colon were -38.7% (active) and -26.6% (active), respectively.
For `CCOC(=O)C1=CSC2=NC3=C(CCC/C3=C\c3ccc(Cl)cc3)C(c3ccc(Cl)cc3)N12` (stereo not given), the growth with T-47D breast was 77.4%; in the assay on BT-549 breast, 98.4%; in the assay with MDA-MB-435 melanoma, 79.1%; in the assay with SW-620 colon, 100%; with MCF7 breast it was 31.3%; in the assay with HCT-116 colon, 49.7%. Also, the growth was 101% with HCC-2998 colon and 66.7% in the assay on KM12 colon.
Regarding `Cc1ccc(C2=NN(c3ccc(S(C)(=O)=O)cc3)C(=O)CC2)cc1`, the growth in the assay with T-47D breast is 32.7%; in the assay with BT-549 breast it was 11.3%; with MDA-MB-435 melanoma it was -61.2% (active); in the assay with SW-620 colon, 8.58% (active); in the assay with MCF7 breast it was 16.2%; with HCT-116 colon, 17.7%. The growth is 47.2% in the assay with HCC-2998 colon and 35% with KM12 colon.
On to `Cc1ccc(C(=O)/C=C/c2ccccc2)s1`, for which the growth was 141% in the assay on T-47D breast; 99% with BT-549 breast; 98.5% in the assay on MDA-MB-435 melanoma; 100% in the assay with SW-620 colon; 40% in the assay with MCF7 breast; 60.4% with HCT-116 colon. Moreover, the figures for the growth in the assay on HCC-2998 colon and in the assay on KM12 colon were 101% and 92.8%, respectively.
Turning to `Cc1ccc(N=Nc2ccccc2)cc1`, the growth in the assay with T-47D breast is 88.2%; with BT-549 breast, 90%; in the assay with MDA-MB-435 melanoma, 101%; in the assay with SW-620 colon, 102%; with MCF7 breast it was 98.3%; in the assay on HCT-116 colon, 78.4%. Also, the growth in the assay on HCC-2998 colon was 103%; in the assay with KM12 colon it was 93.8%.
Regarding `CNC(=O)c1cn(C2CC2)c2cc(N3CCN(C(=O)c4cc(OC)c(OC)c(OC)c4)CC3)c(F)cc2c1=O`, the growth was 79% in the assay on T-47D breast; 112% in the assay on BT-549 breast; 108% in the assay on MDA-MB-435 melanoma; 103% with SW-620 colon; 94.3% in the assay with MCF7 breast; 103% in the assay on HCT-116 colon. Also, the growth with HCC-2998 colon was 113%; with KM12 colon, 102%.
Turning to `C/C=C/C1=CN2C(=O)c3cc(OC4OC(C)C(NC)C(C)(O)C4O)c(C)c(O)c3N=C[C@@H]2C1` (stereo not given in full), the growth in the assay with T-47D breast was -8.27% (active); with BT-549 breast, -34.4% (active); with MDA-MB-435 melanoma, -77% (active); in the assay with SW-620 colon, -14.9% (active); with MCF7 breast it was 0.963% (active); in the assay with HCT-116 colon, 1.59% (active). Also, the growth is -56.7% (active) in the assay with HCC-2998 colon and -60.7% (active) with KM12 colon.
For the compound `CN(C)c1ncnc2c1nnn2C1OC(CO)C(O)C1O` (stereo not given), the growth in the assay on T-47D breast was 10.5%; with BT-549 breast, 46.1%; with MDA-MB-435 melanoma, 8.72% (active); with SW-620 colon, 19.1%; with MCF7 breast, 6.74% (active); with HCT-116 colon, 17.2%. Moreover, the growth with HCC-2998 colon was 8.01% (active); in the assay with KM12 colon, 13.7%.
With `Cc1n[nH]c(C)c1N=Nc1cccc2c1C(=O)c1ccccc1C2=O`, the growth with T-47D breast was 79.3%; in the assay on BT-549 breast it was 100%; in the assay on MDA-MB-435 melanoma, 107%; in the assay with SW-620 colon, 84.6%; with MCF7 breast it was 81%; with HCT-116 colon it was 77.8%. For the same compound, the figures for the growth in the assay on HCC-2998 colon and in the assay on KM12 colon were 96.1% and 99.5%, respectively.
Consider `O=C(/C=C/c1cccc(B(O)O)c1)c1cccc(B(O)O)c1`, for which the growth is 11.1% in the assay on T-47D breast; -91% (active) with BT-549 breast; 0.799% (active) with MDA-MB-435 melanoma; -41.3% (active) with SW-620 colon; 0.092% (active) in the assay with MCF7 breast; -88.3% (active) with HCT-116 colon. Further, the growth with HCC-2998 colon was -86.4% (active); in the assay with KM12 colon, -64.4% (active).
For `Nc1c(Br)cc(Br)c2c1[nH]c(=O)c1ccccc12`, the growth was 39.2% in the assay on T-47D breast; 76.8% with BT-549 breast; 93.3% in the assay on MDA-MB-435 melanoma; 73.4% in the assay with SW-620 colon; 22.1% in the assay on MCF7 breast; 83.1% in the assay with HCT-116 colon. Also, the growth with HCC-2998 colon was 87.5%; in the assay on KM12 colon, 101%.
On to `Nc1nc(Cl)nc2c1ncn2C1O[C@H](CO)[C@@H](O)[C@@H]1F` (stereo not given in full), for which the growth in the assay on T-47D breast is 49.3%; in the assay on BT-549 breast, 20.4%; in the assay with MDA-MB-435 melanoma, 41.5%; with SW-620 colon, 49.7%; in the assay with MCF7 breast, 30.7%; with HCT-116 colon, 25.3%. Also, the growth with HCC-2998 colon is 57.3%; in the assay on KM12 colon, 51.4%.
